A short description of experiment [1]: sensitizers of A549 cells to miR-34 induction, primary screen, imaging, A549 dox-inducible miR-34, nuclei and caspase counts (AID 1347080). The settings on record: A549 miR-34 inducible, Hoechst nuclei count, 48 h.
Experiment [2] can be described thus: viability rescue of complex I mutant cybrids, primary screen, cell-based, galactose medium, ATP luminescence (AID 1645843;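 active = z-score of at least 1.8 in each of two replicates, scored against plate mean and spread of sample wells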;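 note: positive z means more ATP and so rescue of galactose-driven cybrid death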). The conditions noted are these: complex I mutant cybrid cells, 72 h, stronger effect = higher value.
Experiment [3] is described as follows: circadian clock period modulators, cell-based, LOPAC library, luminescence reporter (AID 2774; call rule not given here;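 note: values are relative to mean of DMSO wells on each plate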). The conditions noted are these: circadian reporter cells, at 7 µM, actives lie on both sides.
The target of experiment [4] is ATP-dependent translocase ABCB1 (Homo sapiens) (UniProt P08183). As to the kind of experiment: MDR1 (ABCB1) efflux transporter inhibition, cell-based (AID 377; in the data active = fluorescence slope change above about 50%). The conditions noted are these: MDR1-expressing cells, fluorescent substrate accumulation slope; stronger effect = higher value; concentration not given here.
Chain of ATP-dependent translocase ABCB1 (Homo sapiens) (P08183 whole entry, looked up): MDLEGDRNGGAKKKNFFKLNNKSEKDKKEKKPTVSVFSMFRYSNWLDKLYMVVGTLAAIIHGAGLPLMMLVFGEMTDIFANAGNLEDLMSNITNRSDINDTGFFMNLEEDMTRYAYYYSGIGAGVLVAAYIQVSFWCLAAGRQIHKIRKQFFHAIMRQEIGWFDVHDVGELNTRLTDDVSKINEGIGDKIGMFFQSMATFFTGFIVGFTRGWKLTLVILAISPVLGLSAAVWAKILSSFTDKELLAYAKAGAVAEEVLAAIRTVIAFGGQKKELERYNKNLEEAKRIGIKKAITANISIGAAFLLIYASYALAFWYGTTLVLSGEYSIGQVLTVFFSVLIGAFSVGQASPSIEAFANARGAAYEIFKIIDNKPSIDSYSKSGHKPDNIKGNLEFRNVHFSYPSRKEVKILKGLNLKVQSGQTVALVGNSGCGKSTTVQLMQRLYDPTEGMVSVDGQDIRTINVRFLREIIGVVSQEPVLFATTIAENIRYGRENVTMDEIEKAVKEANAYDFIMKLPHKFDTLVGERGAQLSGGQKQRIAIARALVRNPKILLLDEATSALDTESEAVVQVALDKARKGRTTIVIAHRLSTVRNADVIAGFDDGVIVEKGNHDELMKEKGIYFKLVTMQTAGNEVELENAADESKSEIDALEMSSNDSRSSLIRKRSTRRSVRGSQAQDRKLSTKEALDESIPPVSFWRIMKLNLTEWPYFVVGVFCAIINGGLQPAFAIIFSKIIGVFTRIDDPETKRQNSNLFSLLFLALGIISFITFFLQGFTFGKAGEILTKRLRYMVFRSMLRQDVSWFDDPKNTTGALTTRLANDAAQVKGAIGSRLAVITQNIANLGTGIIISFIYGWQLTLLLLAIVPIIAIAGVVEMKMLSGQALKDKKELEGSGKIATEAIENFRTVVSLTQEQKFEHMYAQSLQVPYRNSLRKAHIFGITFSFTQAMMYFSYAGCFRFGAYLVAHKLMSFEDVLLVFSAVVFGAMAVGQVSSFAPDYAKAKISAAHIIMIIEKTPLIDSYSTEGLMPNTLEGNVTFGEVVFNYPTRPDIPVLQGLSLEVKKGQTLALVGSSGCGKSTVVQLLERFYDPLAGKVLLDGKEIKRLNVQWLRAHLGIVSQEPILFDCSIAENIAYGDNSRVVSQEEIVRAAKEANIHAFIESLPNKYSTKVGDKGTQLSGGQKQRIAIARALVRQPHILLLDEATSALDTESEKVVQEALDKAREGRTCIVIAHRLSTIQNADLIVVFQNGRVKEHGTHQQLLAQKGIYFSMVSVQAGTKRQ
Experiment [5] in a line: hESC survival regulators, cell-based (AID 493140; call rule not given here;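 note: cells exposed to compounds for four days before counting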). The settings on record: human embryonic stem cell survival screen; stronger effect = higher value.
Experiment [6] in a line: liver-stage malaria parasite growth inhibition, primary screen, cell-based, HepG2, luciferase luminescence, HepG2 viability (AID 624349; in the data active = parasite load remaining mostly below about 12%, no sharp cut-off; inactive = mostly above about 10%;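 note: 100% = mean of DMSO negative control wells on the same plate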). The settings on record: P. berghei liver stage in HepG2, luciferase luminescence, concentration not given here; parasite load remaining: stronger effect = lower value; viability: measured here: HepG2 viability without parasites.
The mark [7] stands for this setting: stronger effect = lower value, cell number ratio, induced over uninduced.
[8] abbreviates: measured here: relative caspase fold change +Dox/-Dox.
[9] abbreviates: measured here: total cells with miR-34 induction, stronger effect = lower value.
[10] abbreviates: measured here: total cells without miR-34 induction.

The results in this text go back to PubChem BioAssay.

SMILES strings stand for the structures. Several values for one entry are separate records, joined by “and”; a condition that tells them apart may be missing. Equal values may be shown once. Records with an inconclusive call do not appear. Activity calls are given as the source filed them.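 Rule for the calls, unless noted: active = compounds whose cell count with miR-34 switched on is under 0.7 times the count with it off; inactive = the rest.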

Turning to `CCCCCC=CCC=CCC=CCC=CCCCC(=O)Nc1ccc(O)cc1`, the figures for the fold change in experiment [1] (setting [7]) and in experiment [1] (setting [8]) were 0.829 (inactive) and 1.13, respectively. Moreover, the cell count was determined as 7710 in experiment [1] (setting [9]) and 9290 in experiment [1] (setting [10]). Moreover, the z-score in experiment [2] was -1.44 (inactive).
In the same order, the values of `CC(C)[C@]12OC1C1O[C@]13[C@]1(OC1CC1C4=C(CC[C@@]13C)C(=O)OC4)C2O` (some centres undefined) are 0.971 (inactive), 1.93, 2260, 2320 and -1.85 (inactive).
On the same counts, the results for `Oc1cc2c(cc1O)C1c3ccccc3CNC1CC2` (centres undefined) are 0.881 (inactive), 2.62, 9630, 10900 and -1.86 (inactive).
`CN1CCC(c2ccc(F)cc2)C(COc2ccc3c(c2)OCO3)C1` (centres undefined): the fold change in experiment [1] (setting [7]) is 0.906 (inactive); in experiment [1] (setting [8]) it was 1.59. For the same compound, the results for the cell count in experiment [1] (setting [9]) and in experiment [1] (setting [10]) were 7350 and 8110, respectively. Moreover, the z-score in experiment [2] was -1.4 (inactive).
As for `C[C@]12CCC(=O)C=C1CCC1C2CC[C@@]2(C)C1CC[C@]2(C)O` (some centres undefined), the fold change in experiment [1] (stronger effect = lower value) is 1.16 (inactive); in experiment [1] (setting [8]) it was 0.795. In addition, the cell count in experiment [1] (setting [9]) was determined as 2670; in experiment [1] (setting [10]), 2300. In addition, the z-score in experiment [2] is -1.03 (inactive).
`CC1CCCC(O)CCCCCc2cc(O)cc(O)c2C(=O)O1` (centres undefined): the results for the fold change in experiment [1] (stronger effect = lower value) and in experiment [1] (setting [8]) were 0.901 (inactive) and 1.75, respectively. The cell count worked out at 8720 in experiment [1] (setting [9]) and 9680 in experiment [1] (setting [10]). In addition, the z-score in experiment [2] is -0.095 (inactive).
On to `C[C@H]1C2Cc3ccc(O)cc3C1(C)CCN2CC1CC1` (some centres undefined), for which the period change in experiment [3] was -0.055 h (inactive). In addition, the fold change in experiment [1] (stronger effect = lower value) is 0.949 (inactive); in experiment [1] (setting [8]) it was 1.14. The cell count came out at 10600 in experiment [1] (setting [9]) and 11200 in experiment [1] (setting [10]). Also, in experiment [2], the z-score was -0.12 (inactive).
In the case of `COc1ccc2[nH]c3c(c2c1)CCN=C3C`, in experiment [4], the fluorescence slope change is 83.4% (active). Moreover, the survival in experiment [5] was 10.2 (inactive). In addition, the parasite load remaining in experiment [6] is 105% (inactive) and 62.3% (inactive). Moreover, the viability in experiment [6] was 98.5% and 75.1%. Further, the fold change in experiment [1] (stronger effect = lower value) was 0.83 (inactive); in experiment [1] (setting [8]), 1.33. In addition, the cell count was found to be 7960 in experiment [1] (setting [9]) and 9590 in experiment [1] (setting [10]).
Take `CCCCC/C=C\C/C=C\C/C=C\C/C=C\CCCC(=O)NCCc1ccc(O)c(O)c1`: the survival in experiment [5] was 69.6 (inactive). Besides, the fold change in experiment [1] (setting [7]) is 0.953 (inactive); in experiment [1] (setting [8]) it was 1.09. For the same compound, the cell count in experiment [1] (setting [9]) was 5250; in experiment [1] (setting [10]), 5510.
Regarding `C[C@@H]1NCCc2cc(O)c(O)cc21`, in experiment [4], the fluorescence slope change is -10.9% (inactive). Further, the survival in experiment [5] is 6 (inactive). Further, in experiment [6], the parasite load remaining is 75.9% (inactive) and 47.5% (inactive). The viability in experiment [6] was 120% and 73.8%. Also, the fold change was 0.841 (inactive) in experiment [1] (setting [7]) and 1.51 in experiment [1] (setting [8]). Also, the cell count came to 8760 in experiment [1] (setting [9]) and 10400 in experiment [1] (setting [10]).
With `CNC1CC(c2ccc(Cl)c(Cl)c2)c2ccccc21` (centres undefined), the fold change in experiment [1] (setting [7]) is 0.956 (inactive); in experiment [1] (setting [8]) it was 1.45. For the same compound, the cell count in experiment [1] (setting [9]) was 5010; in experiment [1] (setting [10]) it was 5240. In addition, the z-score in experiment [2] is -1.44 (inactive).
As to `COC1=C[C@@H]2C3=C([C@@H]2C1=O)[C@@H](NC(C)=O)CCc1cc(OC)c(OC)c(OC)c13`, the fluorescence slope change in experiment [4] is 70.2% (active). For the same compound, in experiment [6], the parasite load remaining was 62.8% (inactive). Moreover, the viability in experiment [6] stood at 107%. Also, the fold change in experiment [1] (setting [7]) is 0.865 (inactive); in experiment [1] (setting [8]), 1.41. The figures for the cell count in experiment [1] (setting [9]) and in experiment [1] (setting [10]) were 9450 and 10900, respectively.
For the compound `C[C@]12Cc3cn[nH]c3CC1CCC1C2CC[C@@]2(C)C1CC[C@]2(C)O` (some centres undefined), the fold change in experiment [1] (stronger effect = lower value) is 0.922 (inactive); in experiment [1] (setting [8]) it was 1.42. Further, the cell count in experiment [1] (setting [9]) was determined as 8110; in experiment [1] (setting [10]), 8800. Further, the z-score in experiment [2] was -0.42 (inactive).
On to `CC[C@H]1CN2CCC1C[C@H]2[C@H](O)c1ccnc2ccc(OC)cc12` (some centres undefined), for which, in experiment [5], the survival is 6.08 (inactive). Moreover, the parasite load remaining in experiment [6] is 83.6% (inactive) and 51.6% (inactive). The viability in experiment [6] is 106% and 80.9%. In addition, the fold change is 0.867 (inactive) in experiment [1] (setting [7]) and 1.17 in experiment [1] (setting [8]). Further, the cell count worked out at 8140 in experiment [1] (setting [9]) and 9390 in experiment [1] (setting [10]).
`C/C=C1/C[N+]2(C)CCC34C(=C(C=O)[C@H]1C[C@@H]32)Nc1ccccc14` (some centres undefined): in experiment [4], the fluorescence slope change was 21.2% (inactive). In addition, the survival in experiment [5] was 3.83 (inactive). Also, the parasite load remaining in experiment [6] is 95% (inactive). For the same compound, the viability in experiment [6] was 101%. The fold change was 0.931 (inactive) in experiment [1] (stronger effect = lower value) and 1.21 in experiment [1] (setting [8]). Also, the cell count in experiment [1] (setting [9]) was determined as 8700; in experiment [1] (setting [10]), 9340.
Turning to `OC[C@H]1O[C@@H](n2cnc3cc(Cl)c(Cl)cc32)C(O)[C@H]1O` (some centres undefined), the survival in experiment [5] is 56.1 (inactive). Besides, the fold change is 0.916 (inactive) in experiment [1] (stronger effect = lower value) and 0.917 in experiment [1] (setting [8]). Also, the cell count in experiment [1] (setting [9]) is 1540; in experiment [1] (setting [10]), 1680.
For `CN1CC[C@@]23CCCCC2C1Cc1ccc(O)cc13` (some centres undefined), the fold change in experiment [1] (stronger effect = lower value) is 0.886 (inactive); in experiment [1] (setting [8]) it was 1.9. The cell count was determined as 9070 in experiment [1] (setting [9]) and 10200 in experiment [1] (setting [10]). For the same compound, the z-score in experiment [2] is 0.545 (inactive).
Regarding `COc1cc2c(cc1OC)[C@@]13CCN4CC5=CCOC6CC(=O)N2C1C6C5CC43` (some centres undefined), the fold change is 0.989 (inactive) in experiment [1] (setting [7]) and 1.53 in experiment [1] (setting [8]). Further, the cell count in experiment [1] (setting [9]) was 8280; in experiment [1] (setting [10]), 8360. In addition, the z-score in experiment [2] is -0.335 (inactive).
Turning to `C[C@]12CCC3C(CCC4=CC(=O)CC[C@@]43C)C1CCC2O` (some centres undefined), the fold change in experiment [1] (stronger effect = lower value) is 0.881 (inactive); in experiment [1] (setting [8]), 1.72. Besides, the cell count in experiment [1] (setting [9]) is 8500; in experiment [1] (setting [10]), 9660. The z-score in experiment [2] is 0.515 (inactive).
Take `CC(C)C[C@H]1C(=O)N2CCC[C@H]2[C@]2(O)O[C@](NC(=O)[C@@H]3C=C4c5cccc6[nH]cc(c56)C[C@H]4N(C)C3)(C(C)C)C(=O)N12`: the fluorescence slope change in experiment [4] is 95.9% (active). The survival in experiment [5] was 9.42 (inactive). In addition, in experiment [6], the parasite load remaining is 59.7% (inactive). For the same compound, the viability in experiment [6] was 94.6%. Further, the fold change in experiment [1] (stronger effect = lower value) was 0.917 (inactive); in experiment [1] (setting [8]) it was 1.12. For the same compound, the values for the cell count in experiment [1] (setting [9]) and in experiment [1] (setting [10]) were 7540 and 8220, respectively.
In the case of `CCCCC/C=C\C/C=C\C/C=C\C/C=C\CCCC(=O)N[C@H](C)CO`, the survival in experiment [5] is 87.2 (inactive). For the same compound, the fold change in experiment [1] (stronger effect = lower value) was 0.941 (inactive) and 1.01 (inactive); in experiment [1] (setting [8]), 0.931 and 0.764. In addition, the cell count in experiment [1] (setting [9]) is 5390 and 6000; in experiment [1] (setting [10]) it was 5730 and 5950.
For `CN1CC[C@]2(c3cccc(O)c3)Cc3nc4ccccc4cc3CC2C1` (some centres undefined), the results for the fold change in experiment [1] (setting [7]) and in experiment [1] (setting [8]) were 0.813 (inactive) and 1.31, respectively. The values for the cell count in experiment [1] (setting [9]) and in experiment [1] (setting [10]) were 7470 and 9190, respectively. In addition, the z-score in experiment [2] is -0.555 (inactive).
Turning to `COC1=CC(=O)O[C@@H](/C=C/c2ccccc2)C1`, in experiment [5], the survival was 16.6 (inactive). For the same compound, in experiment [6], the parasite load remaining was 26.1% (inactive) and 89.1% (inactive). In addition, the viability in experiment [6] was 46.2% and 90.2%. Besides, the fold change in experiment [1] (stronger effect = lower value) is 0.899 (inactive); in experiment [1] (setting [8]), 1.34. For the same compound, the cell count in experiment [1] (setting [9]) stood at 8920; in experiment [1] (setting [10]) it was 9920.
As for `C=C(C)CN1CC[C@]23c4c5ccc(O)c4OC2c2[nH]c4ccccc4c2C[C@@]3(O)C1C5` (some centres undefined), the fold change in experiment [1] (stronger effect = lower value) was 0.245 (active); in experiment [1] (setting [8]), 1.96. The figures for the cell count in experiment [1] (setting [9]) and in experiment [1] (setting [10]) were 761 and 3110, respectively. Further, the z-score in experiment [2] was -1.44 (inactive).
Consider `CCCCCCCCCCCCCCCCOC[C@H](COP(=O)([O-])OCC[N+](C)(C)C)OC(C)=O`, for which the survival in experiment [5] is 57.8 (inactive). Besides, the fold change in experiment [1] (stronger effect = lower value) is 0.933 (inactive) and 0.881 (inactive); in experiment [1] (setting [8]), 1.16 and 1.84. Besides, the cell count in experiment [1] (setting [9]) was 5630 and 5430; in experiment [1] (setting [10]), 6040 and 6160.

As a reminder, the viability is a read-out of living cells in per cent, often relative to untreated cells.
